# Screens deposited in PubChem BioAssay by several laboratories.
# KLF5 inhibitor: KLF5 expression inhibitors, primary screen, DLD-1 cells, luminescence. DLD-1 KLF5 promoter-luciferase reporter. inhibition, % at 5 µM. 290,000 compounds, 0.23% hits;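 active means inhibition above a per-plate limit of that plate's mean compound inhibition plus 3 SD, cut at about 60% in these data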;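 further: 0% = DMSO wells and 100% = LY294002 at 200 µM; higher means less KLF5 promoter-driven luciferase light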
# APP 5UTR inh: inhibitors of APP translation via 5'UTR reporter, primary screen, APP 5'UTR luciferase, SH-SY5Y cells. SH-SY5Y APP 5'UTR-luciferase reporter, luminescence. inhibition, % at 2 µM. 190,000 compounds, 0.82% hits. AID 1285, 2008;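 active means inhibition above a set limit, derived from the sample mean plus 3 SD, cut at about 45% in these data; inconclusive means one replicate passes the limit while the other fails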
# BaF3 parental: parental Ba/F3 cell viability inhibition, counter-screen for JAK2V617F inhibitor project, murine pro-B, CellTiter-Glo luminescence. CellTiter-Glo ATP luminescence. inhibition, % at 5.6 µM. 220,000 compounds, 1.1% hits;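 active means inhibition above a per-campaign cutoff, the mean inhibition of all tested compounds plus 3 SD, cut at about 27% in these data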;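 further: 0% = DMSO wells and 100% = JAK Inhibitor I control wells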
# Ba/F3 V617F tox: reduced viability of JAK2V617F-dependent Ba/F3 cells, primary screen, JAK2V617F inhibitor project, cell-based, Ba/F3 EpoR-JAK2V617F, luminescence | AID 1446, 2008 | ATP luminescence | inhibition, % at 5.6 µM | 220,000 compounds, 1.1% hits;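 active means inhibition above the campaign mean plus 3 SD over all tested compounds, cut at about 24% in these data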;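 further: cytokine-independent growth of Ba/F3 cells driven by EpoR plus mutant JAK2; 0% = DMSO-treated cells and 100% = JAK inhibitor I control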
# aSyn 5UTR inh: MLPCN primary screen, SNCA 5' untranslated region. alpha-synuclein 5'UTR reporter, inhibitor activity. 300,000 compounds, 0.82% hits. inhibition, % (tested at 7.5 µM); in the data active means inhibition above about 60%; inconclusive means no clear call, values can overlap the other calls;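 further: H4 neuroglioblastoma cells stably carrying SNCA 5'UTR luciferase fusion; 0% = DMSO wells and 100% = positive control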
# IEC-6 cytotox: cytotoxicity in IEC-6 intestinal epithelial cells, primary screen, cytotoxicity control for KLF5 inhibitor project, cell-based, luminescence. IEC-6 cytotoxicity, luminescence viability. inhibition, % at 5 µM. 290,000 compounds, 0.78% hits. AID 1825, 2009; in the data active means inhibition above about 22%;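 further: 0% = plate median of test compound wells and 100% = cytotoxic reference compound wells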
# Starred values were filed as active, the others as inactive; u = inconclusive; x = no result shown. Only some compounds are listed: those with a hit (about 2.2% of all), similar ones and a draw of the others.
SMILES,KLF5 inhibitor,APP 5UTR inh,BaF3 parental,Ba/F3 V617F tox,aSyn 5UTR inh,IEC-6 cytotox
COc1cc(C(=O)O/N=C(\N)Cc2ccc([N+](=O)[O-])cc2)cc(OC)c1OC,1,x,1,-1,81*,12
COc1ccc(NC(=S)N/N=C/c2cccn2Cc2ccc(F)cc2)cc1,-2,-10,4,-2,-5,-1
Cc1ccc(Cn2c(O)c(N=NC(=S)Nc3ccccc3F)c3cc(S(=O)(=O)N4CCOCC4)ccc32)cc1,24,50*,5,2,66*,8
C/C(=N\NC(=O)CCCNc1ccc(C)cc1)c1ccccn1,-30,31,4,1,78*,2
CC(C)CNC(=O)C(=O)NNC(=O)c1ccco1,-21,-5,1,-2,-8,-4
CCCCCCCCCCOC(=O)Cn1c(COc2ccccc2)[n+](C)c2ccccc21,-7,x,x,x,7,5
COc1ccc(C(=O)N/N=C/c2ccc(OC)c(COc3ccc(F)cc3)c2)cc1,-4,x,x,x,8,5
COc1cccc(OCCCCCCN2CCOCC2)c1,-4,50*,5,4,-1,9
CCCCOc1ccc(CSCCN=C(N)N)cc1,-21,-41,76*,38*,-58,2
CCc1c(C)nc2ncnn2c1NCCc1ccc(Cl)cc1,-16,5,39*,18,12,7
Brc1ccc(C2C3=C(Nc4ncnn42)c2ccccc2OC3c2ccncc2)cc1 (centres undefined),-19,8,9,3,71*,-1
O=[N+]([O-])c1cccc(NC2=NCCC2)c1,-11,-11,5,0,2,-3
C=CCNC(=S)/N=c1/ccccn1CCC,-35,x,56*,51*,12,0
CCCCN(CC)S(=O)(=O)c1ccc(C(=O)Nc2nnc(-c3ccccc3Cl)o2)cc1,-13,-3,-1,-2,76*,-3
COc1ccc(N2C(=O)CCC(C(=O)N3CCC(C(N)=O)CC3)C2c2ccc(F)cc2)cc1 (centres undefined),-13,-5,69*,2,-6,3
COc1ccc(/C=C2/SC(=O)N(CCC(=O)Nc3ccccc3C(=O)O)C2=S)cc1,-23,x,x,x,9,-1
COc1cccc(CCNC(=O)C2CCC(=O)N(C3CC3)C2)c1OC (centres undefined),-16,x,x,x,9,-5
COc1ccccc1/C=C(/NC(=O)c1ccc(Cl)cc1Cl)C(=O)O,-10,-6,3,-1,-22,0
COc1ccc(NC(=O)C(=O)NNC(=O)c2cccs2)cc1,-24,64*,8,1,-32,-2
CCN1CCc2c(sc(N)c2C#N)C1,18,66*,1,-2,7,1
Oc1ccc(Br)cc1/C=N/n1c(C2CCCCC2)n[nH]c1=S,0,x,x,x,12,0
C#CCSc1nccc(-c2nn(-c3ccc(C)cc3)ccc2=O)n1,-40,x,4,-1,12,5
C/C(=N\NC(=O)c1c[nH]c2ccccc12)c1ccccn1,-58,47*,4,-2,72*,6
CNc1ccc(S(=O)(=O)NC)cc1[N+](=O)[O-],-15,2,7,0,-6,-1
CN(C)CCCN(Cc1ccccc1)C(=S)Nc1cccc(C(F)(F)F)c1,-5,-13,10,-1,16,2
SMILES,KLF5 inhibitor,APP 5UTR inh,BaF3 parental,Ba/F3 V617F tox,aSyn 5UTR inh,IEC-6 cytotox
COc1cc2c(c(OC)c1OC)-c1c(cc(OC)c(OC)c1OC)C[C@](C)(O)[C@@H](C)C2,x,x,x,x,-10,x
Fc1ccccc1/C=N/Nc1nc(-c2ccccn2)nc2ccccc12,16,x,3,0,81*,3
CCCNC(=O)c1ccc2c(=O)c(O)c(-c3cccc(Br)c3)[nH]c2c1,x,x,x,x,84*,x
Cc1ccc2ncnc(Nc3ccccc3)c2c1,0,2,19,-3,-18,17
CN(C(=O)CSc1nc(N)cc(N)n1)C1CCS(=O)(=O)C1 (centres undefined),-21,x,x,x,9,-1
CCCn1c(N2CCN(CC(=O)c3c(C)n(C)c4ccc(OC)cc34)CC2)nc2c1c(=O)[nH]c(=O)n2C,13,3,0,2,63*,7
O=C(Cn1ncnn1)OCc1ccccc1Cl,-3,68*,0,-3,-8,-4
Nc1nc(NC2CCCCC2)nc(NCCO)c1[N+](=O)[O-],-20,x,x,x,32,-5
COC(=O)c1ccc(N2CCN(C)CC2)c(NC(=O)c2cccs2)c1,-6,x,x,x,-10,1
CCN(c1ccc(OC)cc1)S(=O)(=O)c1ccc(-c2cc(C)no2)s1,-18,x,x,x,-47,7
CCn1nc(C)c(CNC(=O)c2cc(COc3ccc(C)nc3)on2)c1C,-12,x,x,x,4,-4
CC(C)CNC(=O)c1c(F)c(F)c(F)c(F)c1F,-3,-14,74*,11,-21,-6
COc1ccc(Cl)cc1NC(=O)CN1CCC(NC(=O)C2CC2)CC1,10,x,x,x,-2,7
CCCC1COC(Cn2cncn2)(c2ccc(C)cc2)O1 (centres undefined),-5,9,4,2,11,1
CCc1ccc(N(C(=O)CCC(=O)Nc2cc(C)on2)C(C(=O)NC(C)(C)C)c2ccc(OC)cc2)cc1 (centres undefined),0,x,x,x,-14,7
Oc1ccc(-c2csc(NCc3ccco3)n2)cc1,-41,-24,4,0,-177,0
N#Cc1cc(Sc2ccccn2)c(Sc2ccccn2)cc1C#N,14,5,0,-2,-5,2
Cn1cc(C(=O)Nc2ccc(Cl)c(Cl)c2)cn1,x,x,x,x,-85,x
COc1ccc(OCc2cccc(C(=O)NN)c2)cc1,-58,-80,5,1,67*,7
CC(=O)n1cc(N(C(=O)CCl)c2ccc(C)cc2)c2ccccc21,-7,x,28*,99*,89*,23*
CCOc1ccc(C(=O)Nc2cccc3cccnc23)cc1,-40,x,x,x,-19,-7
Cc1ccccc1C(=O)O/N=C/c1c(N2CCOCC2)n(C)c2ccccc12,-39,30,-3,1,87*,-4
CCOc1ccccc1C(=O)N(CCC(=O)OC)c1ccccn1,-31,-16,5,3,-14,2
Nc1c(-c2ccccc2Cl)cnn1-c1cccc([N+](=O)[O-])c1,-16,-32,46*,1,-20,2
CCOc1ccc(N2C(=O)C3C4C=CC([C@H]5CC45)[C@@H]3C2=O)cc1 (some centres undefined),-32,x,x,x,-20,-4
O=C(NCc1ccc(F)cc1)C(c1ccccc1)c1ccccc1,-7,x,x,x,-11,3
